From ChEMBL document CHEMBL1961873, “Compounds: GSK PKIS; Assays: Nanosyn kinase panel” (2012)
Several values for one entry are separate records, joined by “and”; a condition that tells them apart may be missing. Equal entries are not always repeated.

target: Tyrosine-protein kinase Lyn (Homo sapiens) (UniProt P07948); settings: at 1 µM;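 also: kinase tested as its LYN B splice variant, values given as mean percent inhibition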
Sequence (P07948 2-512 limits assumed): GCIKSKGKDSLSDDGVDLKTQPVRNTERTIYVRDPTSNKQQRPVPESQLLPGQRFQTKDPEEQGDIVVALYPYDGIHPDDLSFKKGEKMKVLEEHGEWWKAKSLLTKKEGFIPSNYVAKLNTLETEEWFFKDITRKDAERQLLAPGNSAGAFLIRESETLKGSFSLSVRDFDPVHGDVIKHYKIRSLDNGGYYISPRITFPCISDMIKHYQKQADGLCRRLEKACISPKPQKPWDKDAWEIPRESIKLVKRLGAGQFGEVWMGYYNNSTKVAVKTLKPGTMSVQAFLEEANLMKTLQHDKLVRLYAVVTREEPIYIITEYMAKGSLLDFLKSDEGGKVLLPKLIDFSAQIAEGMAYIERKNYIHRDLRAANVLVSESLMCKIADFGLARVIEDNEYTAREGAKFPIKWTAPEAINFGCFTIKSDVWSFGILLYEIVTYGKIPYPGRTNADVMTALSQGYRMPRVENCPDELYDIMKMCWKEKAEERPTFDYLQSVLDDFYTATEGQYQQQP

SMILES | inhibition
CCS(=O)(=O)c1ccc(OC)c(Nc2ncc(-c3cccc(F)c3)o2)c1 | 75.4%
CC1(C)CC(n2cnc(-c3ccc(F)cc3)c2-c2ccnc(N)n2)CC(C)(C)N1 | 0.86%
Fc1ccc(Nc2nccc(-c3c(-c4ccc(C(F)(F)F)cc4)nn4ncccc34)n2)cc1F | 0.38%
CCOc1ccc2c(-c3ccnc(Nc4cc(OC)cc(C(F)(F)F)c4)n3)cnn2n1 | 4.08%
CS(=O)(=O)CCNCc1ccoc1-c1ccc2ncnc(Nc3ccc(OCc4ccccc4)cc3)c2c1 | 4.32%
Cc1ccc(-c2cc3c(NC(=O)C4CC4)ncnc3o2)cc1 | 5.69%
O=C(O[C@H]1CN[C@H](C#Cc2cc3ncnc(Nc4ccc(OCc5cccc(F)c5)c(Cl)c4)c3s2)C1)N1CCOCC1 | 4.85%
COc1ccc(Nc2ncc(-c3ccccc3)o2)cc1OC | 32.9%
O=C(O[C@H]1CN[C@H](C#Cc2cc3ncnc(Nc4ccc5c(ccn5Cc5cc(F)ccc5F)c4)c3s2)C1)N1CCOCC1 | 1.87%
Cc1c2ccc(N(C)c3ccnc(Nc4cccc(S(N)(=O)=O)c4)n3)cc2nn1C | 80.7%
OCCCNc1nccc(-c2c(-c3ccc(F)cc3)nn3cc(C(F)(F)F)ccc23)n1 | 4.51%
O=C(O[C@H]1CN[C@H](C#Cc2cc3ncnc(Nc4ccc5c(cnn5Cc5ccccc5)c4)c3s2)C1)N1CCOCC1 | 0.75%
CCS(=O)(=O)c1ccc(OC)c(Nc2ncc(-c3cccc(C(C)=O)c3)o2)c1 | 40.8%
CS(=O)(=O)CCNCc1ccc(-c2ccc3ncnc(Nc4ccc(OCc5ccccc5)cc4)c3c2)o1 | 8.36%
Cn1c(-c2nonc2N)nc2cnccc21 | 1.52%
COc1cc2c(cc1Nc1nc(Nc3cccc(F)c3C(N)=O)c3cc[nH]c3n1)N(C(=O)CN1CCN(C(C)C)CC1)CC2 | -0.54%

SMILES | inhibition
Fc1cccc(COc2ccc(Nc3ncncc3C#Cc3ccccc3)cc2Cl)c1 | 7.49%
CS(=O)(=O)Nc1ccc(-c2ccc3c(NC(=O)C4CC4)n[nH]c3c2)cc1 | 3.58%
CCCNc1cccc(-n2ncc3c(N/N=C/c4ccncc4)ncnc32)c1 | 64.8%
Nc1ncnc2occ(-c3ccc(NC(=O)Nc4cc(C(F)(F)F)ccc4F)cc3)c12 | 70.5% and 53.6%
NS(=O)(=O)c1cccc(N/C=C2\C(=O)Nc3ccccc32)c1 | 8.12%
COc1cc(N2CCN(C(C)C)CC2)ccc1Nc1nc(Nc2cccc3ncccc23)c2cc[nH]c2n1 | 2.18%
CN1CCC(C(=O)Nc2n[nH]c3nc(-c4ccc(O)cc4)c(Br)cc23)CC1 | 6.26% and 2.78%
CCn1c(-c2nonc2N)nc2cncc(C(=O)NCCNC)c21 | 4.46%
CCN1CCC(C(=O)Nc2n[nH]c3nnc(-c4cccc(F)c4F)cc23)CC1 | 0.66%
CNC(=O)c1sc(-n2cnc3cc(OC)c(OC)cc32)cc1OCc1ccccc1C(F)(F)F | 7.2%
N#Cc1ccc2c(-c3ccnc(NC4CC4)n3)c(-c3ccc(F)cc3)nn2c1 | 1.81%
COc1ccc2ncn(-c3cc(O[C@H](C)c4ccccc4C(F)(F)F)c(C(N)=O)s3)c2c1 | 1.72%
c1cnn2ncc(-c3ccnc(NCCCN4CCOCC4)n3)c2c1 | 0.53%
O=C(Nc1n[nH]c2nnc(-c3cccnc3)cc12)C1CC1 | 1.61%
CS(=O)(=O)CCNCc1ccc(-c2ccc3ncnc(Nc4ccc(OCc5cccc(C(F)(F)F)c5)cc4)c3c2)o1 | 2.74%

target: T1, Tyrosine-protein kinase Mer (Homo sapiens) (UniProt Q12866); settings: at 0.1 µM;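 also: reported value is a mean inhibition of MER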
T1 sequence (whole entry): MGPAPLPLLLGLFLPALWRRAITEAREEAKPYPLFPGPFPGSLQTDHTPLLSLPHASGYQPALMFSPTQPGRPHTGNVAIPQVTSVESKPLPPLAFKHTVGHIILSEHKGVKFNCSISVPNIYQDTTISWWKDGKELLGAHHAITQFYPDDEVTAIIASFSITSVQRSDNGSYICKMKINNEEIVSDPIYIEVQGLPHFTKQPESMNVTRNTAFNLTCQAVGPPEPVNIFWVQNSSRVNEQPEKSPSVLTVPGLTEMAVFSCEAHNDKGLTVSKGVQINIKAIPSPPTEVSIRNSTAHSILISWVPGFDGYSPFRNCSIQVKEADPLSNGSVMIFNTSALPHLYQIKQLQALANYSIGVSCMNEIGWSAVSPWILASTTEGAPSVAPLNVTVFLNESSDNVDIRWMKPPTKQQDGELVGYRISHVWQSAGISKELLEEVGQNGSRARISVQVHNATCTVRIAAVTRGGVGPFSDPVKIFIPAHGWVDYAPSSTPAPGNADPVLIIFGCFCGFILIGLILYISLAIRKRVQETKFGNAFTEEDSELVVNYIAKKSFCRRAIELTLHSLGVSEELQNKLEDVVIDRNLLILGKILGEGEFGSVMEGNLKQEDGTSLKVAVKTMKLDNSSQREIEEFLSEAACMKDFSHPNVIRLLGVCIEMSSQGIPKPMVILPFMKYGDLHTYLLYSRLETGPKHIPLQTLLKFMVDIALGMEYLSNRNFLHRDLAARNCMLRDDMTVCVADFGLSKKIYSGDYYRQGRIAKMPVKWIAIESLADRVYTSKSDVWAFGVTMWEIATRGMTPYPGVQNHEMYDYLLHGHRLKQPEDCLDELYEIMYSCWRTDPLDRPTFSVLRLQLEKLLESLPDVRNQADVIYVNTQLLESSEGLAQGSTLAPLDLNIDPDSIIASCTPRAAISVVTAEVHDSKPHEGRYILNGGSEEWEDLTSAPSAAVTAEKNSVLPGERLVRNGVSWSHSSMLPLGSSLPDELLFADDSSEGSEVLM

SMILES | inhibition
CCS(=O)(=O)c1ccc(OC)c(Nc2ncc(-c3cccc(F)c3)o2)c1 | 2.9%
CC1(C)CC(n2cnc(-c3ccc(F)cc3)c2-c2ccnc(N)n2)CC(C)(C)N1 | 0.86%
Fc1ccc(Nc2nccc(-c3c(-c4ccc(C(F)(F)F)cc4)nn4ncccc34)n2)cc1F | 3.18%
CCOc1ccc2c(-c3ccnc(Nc4cc(OC)cc(C(F)(F)F)c4)n3)cnn2n1 | 1.11%
CS(=O)(=O)CCNCc1ccoc1-c1ccc2ncnc(Nc3ccc(OCc4ccccc4)cc3)c2c1 | 3.82%
Cc1ccc(-c2cc3c(NC(=O)C4CC4)ncnc3o2)cc1 | 2.35%
O=C(O[C@H]1CN[C@H](C#Cc2cc3ncnc(Nc4ccc(OCc5cccc(F)c5)c(Cl)c4)c3s2)C1)N1CCOCC1 | 2.6%
COc1ccc(Nc2ncc(-c3ccccc3)o2)cc1OC | -0.52%
O=C(O[C@H]1CN[C@H](C#Cc2cc3ncnc(Nc4ccc5c(ccn5Cc5cc(F)ccc5F)c4)c3s2)C1)N1CCOCC1 | 1.34%
Cc1c2ccc(N(C)c3ccnc(Nc4cccc(S(N)(=O)=O)c4)n3)cc2nn1C | 17.7%
OCCCNc1nccc(-c2c(-c3ccc(F)cc3)nn3cc(C(F)(F)F)ccc23)n1 | 0.89%
O=C(O[C@H]1CN[C@H](C#Cc2cc3ncnc(Nc4ccc5c(cnn5Cc5ccccc5)c4)c3s2)C1)N1CCOCC1 | 1.33%
CCS(=O)(=O)c1ccc(OC)c(Nc2ncc(-c3cccc(C(C)=O)c3)o2)c1 | 1.15%
CS(=O)(=O)CCNCc1ccc(-c2ccc3ncnc(Nc4ccc(OCc5ccccc5)cc4)c3c2)o1 | 7.16%
Cn1c(-c2nonc2N)nc2cnccc21 | 1.12%
COc1cc2c(cc1Nc1nc(Nc3cccc(F)c3C(N)=O)c3cc[nH]c3n1)N(C(=O)CN1CCN(C(C)C)CC1)CC2 | 1.98%

SMILES | inhibition
Fc1cccc(COc2ccc(Nc3ncncc3C#Cc3ccccc3)cc2Cl)c1 | 0.06%
CS(=O)(=O)Nc1ccc(-c2ccc3c(NC(=O)C4CC4)n[nH]c3c2)cc1 | 0.84%
CCCNc1cccc(-n2ncc3c(N/N=C/c4ccncc4)ncnc32)c1 | 6.21%
Nc1ncnc2occ(-c3ccc(NC(=O)Nc4cc(C(F)(F)F)ccc4F)cc3)c12 | 4.87% and 1.22%
NS(=O)(=O)c1cccc(N/C=C2\C(=O)Nc3ccccc32)c1 | 3.46%
COc1cc(N2CCN(C(C)C)CC2)ccc1Nc1nc(Nc2cccc3ncccc23)c2cc[nH]c2n1 | 0.54%
CN1CCC(C(=O)Nc2n[nH]c3nc(-c4ccc(O)cc4)c(Br)cc23)CC1 | 1.28% and 4.74%
CCn1c(-c2nonc2N)nc2cncc(C(=O)NCCNC)c21 | 3.05%
CCN1CCC(C(=O)Nc2n[nH]c3nnc(-c4cccc(F)c4F)cc23)CC1 | 0.64%
CNC(=O)c1sc(-n2cnc3cc(OC)c(OC)cc32)cc1OCc1ccccc1C(F)(F)F | 0.56%
N#Cc1ccc2c(-c3ccnc(NC4CC4)n3)c(-c3ccc(F)cc3)nn2c1 | 0.43%
COc1ccc2ncn(-c3cc(O[C@H](C)c4ccccc4C(F)(F)F)c(C(N)=O)s3)c2c1 | -0.24%
c1cnn2ncc(-c3ccnc(NCCCN4CCOCC4)n3)c2c1 | 3.19%
O=C(Nc1n[nH]c2nnc(-c3cccnc3)cc12)C1CC1 | 1.05%
CS(=O)(=O)CCNCc1ccc(-c2ccc3ncnc(Nc4ccc(OCc5cccc(C(F)(F)F)c5)cc4)c3c2)o1 | 1.26%
